Calls of active or inactive are those of the source. The calls were made as follows: active = hit-call score of the fitted dose curve at least 0.9, where 1 is the maximum; inactive = score below 0.9.
Assays:
Settings in all cases: mRNA level, 48 h; actives raise or lower the signal
[1] = read-out: Cytochrome P450 7A1 (Homo sapiens) (UniProt P22680); test: LTEA_HepaRG_CYP7A1: Life Technologies and Expression Analysis (LTEA) Assay for Cytochrome P450 7A1 (CYP7A1) using HepaRG (AID 2283496)
Summary of the method: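 HepaRG cells plated 48 h, then switched to serum-free induction medium and exposed in duplicate for 48 h to 8-point half-log series from 100 uM in 0.5% DMSO. CYP7A1 mRNA by qRT-PCR (TaqMan), normalized to ACTB/GAPDH/POLR2A; bidirectional fit versus DMSO.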

[2] = read-out: Glutathione S-Transferase (GSTA2), GSTA2 (gene 2939); test: LTEA_HepaRG_GSTA2: Life Technologies and Expression Analysis (LTEA) Assay for Glutathione S-Transferase (GSTA2) using HepaRG (AID 2283497)
Summary of the method: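 Human HepaRG cells, plated 48 h, then exposed in serum-free induction medium for 48 h to eight half-log concentrations up to 100 uM in 0.5% DMSO, duplicate. GSTA2 mRNA by qRT-PCR, normalized to ACTB/GAPDH/POLR2A; bidirectional fit versus DMSO.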

[3] = read-out: Glutamate-cysteine ligase catalytic (GCLC), GCLC (gene 2729); test: LTEA_HepaRG_GCLC: Life Technologies and Expression Analysis (LTEA) Assay for Glutamate-cysteine ligase catalytic (GCLC) using HepaRG (AID 2283498)
Summary of the method: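 Differentiated human HepaRG cells, plated 48 h then switched to serum-free induction medium, were exposed in duplicate for 48 h to 8 half-log concentrations topping at 100 uM in 0.5% DMSO. GCLC mRNA was quantified by qRT-PCR against ACTB, GAPDH and POLR2A.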

[4] = read-out: Glutamate-cysteine ligase regulatory (GCLM), GCLM (gene 2730); test: LTEA_HepaRG_GCLM: Life Technologies and Expression Analysis (LTEA) Assay for Glutamate-cysteine ligase regulatory (GCLM) using HepaRG (AID 2283500)
Summary of the method: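 Differentiated HepaRG cells exposed 48 h in serum-free induction medium to eight half-log concentrations up to 100 uM (0.5% DMSO). GCLM mRNA by TaqMan qRT-PCR, normalized to ACTB, GAPDH and POLR2A; bidirectional fit versus DMSO.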

[5] = read-out: Glutathione S-transferase M3 (GSTM3), GSTM3 (gene 2947); test: LTEA_HepaRG_GSTM3: Life Technologies and Expression Analysis (LTEA) Assay for Glutathione S-transferase M3 (GSTM3) using HepaRG (AID 2283501)
Summary of the method: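 GSTM3 transcript levels came from Fluidigm TaqMan qRT-PCR normalized to three housekeeping genes, fitted in both directions against DMSO. HepaRG cultures received chemicals for 48 h in serum-free induction medium (0.5% DMSO), 8 half-log concentrations up to 100 uM, duplicate.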

[6] = read-out: Heat shock 70 kDa protein 1 (HSPA1A), gene 3303; test: LTEA_HepaRG_HSPA1A: Life Technologies and Expression Analysis (LTEA) Assay for Heat shock 70 kDa protein 1 (HSPA1A) using HepaRG (AID 2283502)
Summary of the method: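 Human HepaRG cells in serum-free induction medium were exposed in duplicate for 48 h to 8 half-log concentrations, highest 100 uM, in 0.5% DMSO. HSPA1A mRNA read by TaqMan qRT-PCR, normalized to ACTB, GAPDH, POLR2A, fitted bidirectionally against DMSO.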

[7] = read-out: Hypoxia-inducible factor 1-alpha (Homo sapiens) (UniProt Q16665); test: LTEA_HepaRG_HIF1A: Life Technologies and Expression Analysis (LTEA) Assay for Hypoxia-inducible factor 1 (HIF1A) Trancription factor using HepaRG (AID 2283503)
Summary of the method: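 Differentiated HepaRG cells in serum-free induction medium exposed 48 h, in duplicate, to 8-point half-log series from 100 uM in 0.5% DMSO. HIF1A mRNA measured by TaqMan qRT-PCR, normalized to ACTB/GAPDH/POLR2A, fitted bidirectionally versus DMSO.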

[8] = read-out: 3-Hydroxy-3-Methylglutaryl-CoA Synthase 2 (HMGCS2), HMGCS2 (gene 3158); test: LTEA_HepaRG_HMGCS2: Life Technologies and Expression Analysis (LTEA) Assay for 3-Hydroxy-3-Methylglutaryl-CoA Synthase 2 (HMGCS2) using HepaRG (AID 2283504)
Summary of the method: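 Readout is HMGCS2 transcript by qRT-PCR, housekeeping-normalised (ACTB/GAPDH/POLR2A) and fitted bidirectionally against 0.5% DMSO. Differentiated HepaRG cells received chemicals 48 h, duplicate wells, eight half-log concentrations topping at 100 uM.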

HGF (gene 3082) = test: LTEA_HepaRG_HGF: Life Technologies and Expression Analysis (LTEA) Assay for Hepatocyte Growth Facto (HGF) using HepaRG (AID 2283505)
Summary of the method: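 HGF transcript was quantified by TaqMan qRT-PCR against three housekeeping genes after 48 h treatment of HepaRG cells. Exposure ran in duplicate over eight half-log steps topping at 100 uM in 0.5% DMSO vehicle.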

[9] = read-out: Insulin Like Growth Factor 1 (IGF1), IGF1 (gene 3479); test: LTEA_HepaRG_IGF1: Life Technologies and Expression Analysis (LTEA) Assay for Insulin Like Growth Factor 1 (IGF1) using HepaRG (AID 2283506)
Summary of the method: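 Differentiated HepaRG cells in serum-free induction medium, exposed 48 h in duplicate to 8 half-log concentrations up to 100 uM in 0.5% DMSO. IGF1 mRNA by Fluidigm qRT-PCR, normalised to ACTB, GAPDH and POLR2A.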

[10] = read-out: Intercellular Adhesion Molecule 1 (ICAM1), ICAM1 (gene 3383); test: LTEA_HepaRG_ICAM1: Life Technologies and Expression Analysis (LTEA) Assay for Intercellular Adhesion Molecule 1 (ICAM1) using HepaRG (AID 2283507)
Summary of the method: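 ICAM1 transcript levels measured by qRT-PCR, normalized to three housekeeping genes (ACTB, GAPDH, POLR2A), after 48 h chemical exposure of HepaRG cells. Duplicate eight-point half-log series from 100 uM in 0.5% DMSO; gain or loss fitted against vehicle.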

[11] = read-out: Insulin-like growth factor-binding protein 1 (IGFBP1), IGFBP1 (gene 3484); test: LTEA_HepaRG_IGFBP1: Life Technologies and Expression Analysis (LTEA) Assay for Insulin-like growth factor-binding protein 1 (IGFBP1) using HepaRG (AID 2283508)
Summary of the method: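 Read-out is qRT-PCR transcript level normalized to three housekeeping genes, fitted in both directions against 0.5% DMSO. Differentiated HepaRG cells received eight half-log concentrations (top 100 uM) in duplicate for 48 h in serum-free induction medium.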

[12] = read-out: Interleukin 6 (IL6), IL6 (gene 3569); test: LTEA_HepaRG_IL6: Life Technologies and Expression Analysis (LTEA) Assay for Interleukin 6 (IL6) using HepaRG (AID 2283509)
Summary of the method: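 Differentiated human HepaRG cells, plated 48 h then switched to serum-free induction medium, were exposed in duplicate for 48 h to eight half-log concentrations up to 100 uM in 0.5% DMSO. IL6 mRNA measured by qRT-PCR, normalized to ACTB/GAPDH/POLR2A.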

[13] = read-out: Interleukin 6 Receptor (IL6R), IL6R (gene 3570); test: LTEA_HepaRG_IL6R: Life Technologies and Expression Analysis (LTEA) Assay for Interleukin 6 Receptor (IL6R) using HepaRG (AID 2283510)
Summary of the method: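 Differentiated HepaRG cells, plated 48 h, then exposed in duplicate for 48 h in serum-free induction medium to 8 half-log concentrations (top 100 uM, 0.5% DMSO). IL6R mRNA measured by TaqMan qRT-PCR, normalized to ACTB/GAPDH/POLR2A; bidirectional fit vs DMSO.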

[14] = read-out: Potassium channel subfamily K member 1 (KCNK1), KCNK1 (gene 3775); test: LTEA_HepaRG_KCNK1: Life Technologies and Expression Analysis (LTEA) Assay for Potassium channel subfamily K member 1 (KCNK1) using HepaRG (AID 2283511)
Summary of the method: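 Differentiated human HepaRG cells in serum-free induction medium were exposed in duplicate for 48 h to 8 half-log concentrations up to 100 uM in 0.5% DMSO. KCNK1 mRNA was measured by TaqMan qRT-PCR, normalized to ACTB, GAPDH and POLR2A, and fitted bidirectionally versus DMSO.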

[15] = read-out: Keratin 19 (KRT19), KRT19 (gene 3880); test: LTEA_HepaRG_KRT19: Life Technologies and Expression Analysis (LTEA) Assay for Keratin 19 (KRT19) using HepaRG (AID 2283512)
Summary of the method: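 KRT19 transcript measured by TaqMan qRT-PCR, referenced to three housekeeping genes, after HepaRG cells received test chemicals for 48 h. Eight half-log concentrations, top 100 uM, 0.5% DMSO vehicle; increases and decreases both fitted.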

[16] = read-out: JUN Transcription Factor, JUN (gene 3725); test: LTEA_HepaRG_JUN: Life Technologies and Expression Analysis (LTEA) Assay for JUN Transcription Factor using HepaRG (AID 2283513)
Summary of the method: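 HepaRG cells, 48 h post-plating, exposed 48 h in serum-free induction medium to 8-point half-log series (top 100 uM, 0.5% DMSO), duplicate; mRNA by qRT-PCR (TaqMan, Fluidigm), normalized to ACTB/GAPDH/POLR2A; bidirectional fit vs DMSO.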

[17] = read-out: Lipase C (LIPC), LIPC (gene 3990); test: LTEA_HepaRG_LIPC: Life Technologies and Expression Analysis (LTEA) Assay for Lipase C (LIPC) using HepaRG (AID 2283514)
Summary of the method: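 Differentiated human HepaRG cells in serum-free induction medium were exposed in duplicate for 48 h to eight concentrations (top 100 uM, half-log steps, 0.5% DMSO). LIPC mRNA was quantified by TaqMan qRT-PCR, normalized to ACTB, GAPDH and POLR2A, with bidirectional fitting versus DMSO.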

[18] = read-out: Lipoprotein lipase (LPL), LPL (gene 4023); test: LTEA_HepaRG_LPL: Life Technologies and Expression Analysis (LTEA) Assay for Lipoprotein lipase (LPL) using HepaRG (AID 2283515)
Summary of the method: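 Differentiated human HepaRG cells in serum-free induction medium were exposed in duplicate for 48 h to eight half-log concentrations (top 100 uM) in 0.5% DMSO. LPL mRNA was quantified by TaqMan qRT-PCR, normalized to ACTB, GAPDH and POLR2A.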

Measured: AC50

Hypoxia-inducible factor 1-alpha (Homo sapiens), sequence (Q16665 whole entry, looked up): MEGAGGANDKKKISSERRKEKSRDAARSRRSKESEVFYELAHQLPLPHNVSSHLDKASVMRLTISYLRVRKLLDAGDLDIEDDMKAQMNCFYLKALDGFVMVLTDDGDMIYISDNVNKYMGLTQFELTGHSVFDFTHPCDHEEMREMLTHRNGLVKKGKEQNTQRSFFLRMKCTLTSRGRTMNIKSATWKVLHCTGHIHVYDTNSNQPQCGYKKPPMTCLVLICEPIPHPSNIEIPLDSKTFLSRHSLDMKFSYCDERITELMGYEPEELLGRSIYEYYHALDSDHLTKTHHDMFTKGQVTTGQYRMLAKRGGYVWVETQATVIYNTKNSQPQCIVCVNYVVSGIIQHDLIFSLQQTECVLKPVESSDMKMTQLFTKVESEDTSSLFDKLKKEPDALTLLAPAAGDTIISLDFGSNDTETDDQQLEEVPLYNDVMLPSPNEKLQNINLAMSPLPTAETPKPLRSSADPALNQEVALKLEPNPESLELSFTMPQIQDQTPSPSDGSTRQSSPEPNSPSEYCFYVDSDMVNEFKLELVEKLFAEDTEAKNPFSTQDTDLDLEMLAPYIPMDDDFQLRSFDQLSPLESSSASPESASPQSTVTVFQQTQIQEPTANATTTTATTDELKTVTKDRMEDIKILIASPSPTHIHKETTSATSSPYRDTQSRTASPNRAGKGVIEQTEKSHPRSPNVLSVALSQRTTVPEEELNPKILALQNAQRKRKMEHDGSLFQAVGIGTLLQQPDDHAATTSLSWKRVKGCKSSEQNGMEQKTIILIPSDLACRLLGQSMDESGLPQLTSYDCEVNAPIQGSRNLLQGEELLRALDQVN

CCOC(=O)CC(SP(=S)(OC)OC)C(=O)OCC (stereo not drawn)
inactive: [1] | [2] | [3] | [4] | [5] | [6] | [7] | [8] | HGF (gene 3082) | [9] | [10] | [11] | [12] | [13] | [14] | [15] | [16] | [17] | [18]

COC(=O)c1ccccc1C(=O)OC
inactive: [1] | [2] | [3] | [4] | [5] | [6] | [7] | [8] | HGF (gene 3082) | [9] | [10] | [11] | [12] | [13] | [14] | [15] | [16] | [17] | [18]

O=C(Nc1ccccc1)Nc1ccnc(Cl)c1
active: [1] 81.3 µM | [2] 24.9 µM | [3] 83 µM | [4] 84.8 µM | [5] 80.4 µM | [6] 84.2 µM | [8] 28.6 µM | HGF (gene 3082) 78 µM | [9] 28.3 µM | [11] 63.4 µM | [12] 93.9 µM | [13] 76.2 µM | [15] 28.1 µM | [17] 24 µM | [18] 81.8 µM
inactive: [7] | [10] | [14] | [16]

CON(C)C(=O)Nc1ccc(Cl)c(Cl)c1
inactive: [5] | [6] | [7] | HGF (gene 3082) | [10] | [12] | [13] | [14] | [16]
active: [1] 16.8 µM | [2] 50 µM | [3] 80 µM | [4] 73.2 µM | [8] 63.4 µM | [9] 50 µM | [11] 50 µM | [15] 48.5 µM | [17] 31.6 µM | [18] 12.5 µM

CCCCOC(=O)c1ccccc1C(=O)OCCCC
inactive: [1] | [2] | [3] | [4] | [5] | [6] | [7] | [8] | HGF (gene 3082) | [9] | [10] | [11] | [12] | [13] | [14] | [15] | [16] | [17] | [18]

C#CCOS(=O)OC1CCCCC1Oc1ccc(C(C)(C)C)cc1 (stereo not drawn)
active: [1] 26.6 µM | [2] 27.7 µM | [3] 28.2 µM | [4] 9.92 µM | [5] 29.7 µM | [6] 27.2 µM | [7] 26.4 µM | [8] 25.6 µM | HGF (gene 3082) 20.1 µM | [9] 19.5 µM | [11] 14.6 µM | [12] 23.1 µM | [13] 14.5 µM | [14] 21.5 µM | [15] 12.8 µM | [18] 28.7 µM
inactive: [10] | [16] | [17]

N#CC(CCc1ccc(Cl)cc1)(Cn1cncn1)c1ccccc1 (stereo not drawn)
active: [1] 75.3 µM | [2] 68 µM | [4] 67.3 µM | [6] 79.5 µM | [7] 73.7 µM | [8] 67.9 µM | HGF (gene 3082) 93.6 µM | [9] 50 µM | [10] 71.6 µM | [11] 74.4 µM | [12] 80.2 µM | [14] 44.6 µM | [16] 90.3 µM | [17] 65.9 µM | [18] 50 µM
inactive: [3] | [5] | [13] | [15]
